# Results taken from PubChem BioAssay AID602447 (National Center for Advancing Translational Sciences (NCATS), 2012).
# Results filed as inconclusive are left out. Active and inactive are the calls of the source. No rule for the calls is given here.
# Biological target: Beta-2 adrenergic receptor (Homo sapiens) (UniProt P07550)
# Experiment: qHTS for antagonists of the Thyroid Stimulation Hormone Receptor: Hit Validation with Beta-2 Adrenergic Receptor
# Conditions: B2AR-expressing cells, cAMP HTRF, antagonist counterscreen; active compounds read high
# From the text: The thyroid-stimulating hormone receptor (TSHR) is a member of the 7 trans-membrane-spanning receptor (7TMR) family of cell surface receptors. TSHR-mediated hyperthyroidism is important in thyroid pathology. The development of small molecule antagonists of TSHR may lead to therapeutic approaches for TSHR-mediated hyperthyroidism caused by constitutively activating mutations or stimulating auto-antibodies associated with Graves' disease. Graves' disease is the leading cause of hyperthyroidism and is caused by autoantibodies that stimulate TSHR (TsAbs) causing thyroid growth and unregulated overproduction of thyroid hormones and existing treatments have liabilities (agranulocytosis). In addition, TSHRs are known to be expressed in multiple extrathyroidal tissues including bone, brain, kidney, testis, fat and cells of the immune system but the role of the TSHR in these tissues is not clear. Therefore, TSHR antagonists/inverse agonists could be used as probes of extrathyroidal TSHR function. Finally, TSHR inverse agonists, which are a subclass of antagonists that inhibit agonist-independent (or basal or constitutive) TSHR signaling, could be used to inhibit TSH-independent signaling in patients with recurrent or metastatic thyroid cancer who are receiving thyroid hormone to suppress TSH. […]
# Beta-2 adrenergic receptor (Homo sapiens), sequence (P07550 whole entry, looked up): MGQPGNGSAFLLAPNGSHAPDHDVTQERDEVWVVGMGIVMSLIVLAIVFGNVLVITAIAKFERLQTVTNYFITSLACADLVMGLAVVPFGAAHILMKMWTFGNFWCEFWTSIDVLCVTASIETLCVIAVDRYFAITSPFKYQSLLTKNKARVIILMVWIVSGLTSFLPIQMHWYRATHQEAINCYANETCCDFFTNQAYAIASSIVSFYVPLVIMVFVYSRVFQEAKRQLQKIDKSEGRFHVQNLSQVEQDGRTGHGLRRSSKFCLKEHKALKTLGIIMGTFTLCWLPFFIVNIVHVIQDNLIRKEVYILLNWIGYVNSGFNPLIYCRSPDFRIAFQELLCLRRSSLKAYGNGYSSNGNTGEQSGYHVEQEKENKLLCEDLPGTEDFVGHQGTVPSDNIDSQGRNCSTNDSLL
structure (smiles),measurement,value
N#CC(C#N)=NNc1ccc(-n2ccc(C(F)(F)F)n2)cc1,max inhibition,91.9% (active)
